# Screening data deposited in PubChem by National Center for Advancing Translational Sciences (NCATS).
# Hits are enriched below; roughly 12% of the tested compounds scored in any of these assays.
# BAZ2B inh: BAZ2B (human) inhibition. Q9UIF8. AlphaScreen BAZ2B-H3K14Ac peptide displacement. Potency, µM (highest dose often 114 µM), most hits filed as inhibitors. 4.4% of 360,000 active; further: nearly all actives have a fitted effect of over 60% in size
#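 Multi-concentration screen (max 110 uM) measuring displacement of acetylated histone H3 peptide from BAZ2B by AlphaScreen, using 50 nM protein, 50 nM peptide and 10 ug/mL streptavidin donor plus Ni-chelate acceptor beads.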
# G9a block: G9a (human) methyltransferase inhibition | G9a H3K9 monomethylation, AlphaScreen, 2 h | 8.8% of 350,000 active | Potency, µM (series often up to 102 µM), usual class: inhibitors | Q96KQ7; further: nearly all actives have a fitted effect of over 75% in size
# Target sequence (Q96KQ7 913-1193 limits assumed): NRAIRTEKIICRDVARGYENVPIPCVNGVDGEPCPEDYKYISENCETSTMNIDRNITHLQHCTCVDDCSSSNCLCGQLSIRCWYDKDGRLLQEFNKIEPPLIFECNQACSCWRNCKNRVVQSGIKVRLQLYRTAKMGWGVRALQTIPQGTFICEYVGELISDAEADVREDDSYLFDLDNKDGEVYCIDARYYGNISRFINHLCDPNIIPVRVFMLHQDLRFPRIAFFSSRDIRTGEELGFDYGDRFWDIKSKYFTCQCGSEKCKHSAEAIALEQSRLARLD
#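 Step 1: enzyme (final 20 nM) with compound, 15 min RT. Step 2: substrate peptide 500 nM and SAM 20 uM, 2 h RT. Step 3: anti-H3K9me1 antibody and AlphaScreen beads, 10 min, then plate read.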
# HP1b binding inh: inhibitors of HP1-beta chromodomain binding to methylated histone tails; AID 540317; 0.56% of 390,000 active; AlphaScreen HP1-beta / biotin-H3K9me3 peptide binding; P83916; Potency, µM (doses to about 114 µM), usual class: inhibitors; further: nearly all actives have a fitted effect of over 70% in size
# Target sequence (P83916 whole entry, looked up): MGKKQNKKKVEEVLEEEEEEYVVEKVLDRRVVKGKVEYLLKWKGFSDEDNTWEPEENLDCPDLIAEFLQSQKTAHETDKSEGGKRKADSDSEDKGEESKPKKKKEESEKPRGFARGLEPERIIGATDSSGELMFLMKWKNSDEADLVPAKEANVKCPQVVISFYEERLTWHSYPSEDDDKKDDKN
#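 AlphaScreen: HP1-beta (50 nM) preformed 30 min with biotin-H3(1-18)K9me3 peptide (50 nM) in PBS pH 7.4, 0.01% Tween-20. Compound added for 30 min at RT, then streptavidin donor/nickel chelate acceptor beads (10 ug/mL) for 30 min.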
# Sfp inh: inhibitors of Bacillus subtilis Sfp phosphopantetheinyl transferase. 3.5% of 310,000 active. Biochemical Sfp PPTase activity, qHTS. Potency, µM, most hits filed as inhibitors. Q9F4F7;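 further: the enzyme is Sfp with the accession as filed and its product quenches rhodamine fluorescence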
#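 Step 1, compound plus 15 nM Sfp-PPTase, 15 min, room temperature. Step 2, add rhodamine-CoA (5 uM) and BHQ-2-YbbR (12.5 uM). Step 3, read 525/598 nm fluorescence at 0 and 30 min.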
# JMJD2A Tudor: blocks the human JMJD2A Tudor domain | O75164 | AlphaScreen JMJD2A-Tudor / H3K4me3 peptide binding | Potency, µM (highest dose often 114 µM), actives largely listed as inhibitors | 4.4% of 390,000 active | AID 504339; further: nearly all actives have a fitted effect of over 50% in size
# A number is an active result; 0 = inactive; ? = inconclusive; - = no result given; [ ] = dose if it differs, or a comment. The call rests on the fitted dose curve; in most records, active means well fitted curve in the direction sought with a large enough effect; inconclusive means small, poorly fitted or top-dose-only effect, or another doubt; inactive means no such curve, though single readings can be large; an effect the other way counts as inactive or inconclusive.
SMILES,BAZ2B inh,G9a block,HP1b binding inh,Sfp inh,JMJD2A Tudor
CC1(C)Cc2nc3sc4c(NCCO)ncnc4c3cc2CS1,0,-,0,0,0
S=C1NCN(Cc2ccco2)CN1CCc1ccccc1,0,?,0,0,0
Cn1c(=O)c(=O)n(C)c2cc(N3CCOCC3)c(NS(=O)(=O)c3ccc(F)c(Cl)c3)cc21,0,0,0,0,0
COc1ccc(C2C(C(=O)c3ccco3)=C(O)C(=O)N2CCN2CCOCC2)c(OC)c1 (configuration not stated),0,35µM,0,0,?
CS(=O)(=O)c1ccc2nc(NC(=O)CN3C(=O)NC4(CCCC4)C3=O)sc2c1,0,?,0,0,0
CC#CCN1c2ccccc2[C@]23C[C@@H](C(=O)OC)N(S(=O)(=O)c4ccc5c(c4)OCCN5C)C2=NC(C(=O)OC)=C(C(=O)OC)[C@H]13,-,-,-,0,-
CCOc1ccccc1CNCCN1CCOCC1,?,?,0,0,0
COc1ccc(NC(=O)N(C)C[C@H]2Oc3ccc(NC(=O)C4CC4)cc3CC(=O)N([C@@H](C)CO)C[C@@H]2C)cc1,-,-,0,-,0
CCOc1ccc(NC(=O)c2c(NC(=O)c3cccc(C)c3)sc3c2CCC3)cc1,0,0,0,-,0
CCOC(=O)c1c(C2CCN(C(=O)OCC)CC2)nc2ccccn12,0,0,0,0,0
CCn1c(-c2cccn(Cc3ccc(Cl)cc3Cl)c2=O)n[nH]c1=S,0,8.91µM,0,0,0[11.4 µM]
CC(C)COc1ccc(C(=O)Nc2ccc(NC(=O)c3ccco3)cc2)cc1,0,0,0,0,0
COc1ccc(S(=O)(=O)N2CCN(Cc3ccc4c(c3)OCO4)CC2)c2ccccc12,0,50µM,0,0,0
Cn1c(=O)[nH]c(=O)c2c1nc(NN)n2CCOc1ccccc1,0,11.2µM,0,25.1µM,?
Cc1cc(/C=C2\SC(=S)NC2=O)c(C)n1-c1ccccc1,?,45µM,0,0,14µM
CC(=O)c1ccc2c(c1)N(C)c1ccccc1S2,0,0,0,0,0
COc1ccc(NC(=O)CSc2ncc3c(n2)-c2cc(Cl)ccc2N(Cc2ccccc2F)S3(=O)=O)cc1,0,0,0,-,0
CCCOC(=O)c1ccc(Nc2c(C(=O)OCC)cnc3c(C)cc(Cl)cc23)cc1,0,0,0,-,0
Fc1cccc(Cl)c1C1Nc2cccc3cccc(c23)N1,31.6µM,-,0,0,?
O=C(CCCCCCCC(=O)N1CCCCCC1)N1CCCCCC1,-,-,0,-,0
CCC(Sc1ccc(C(=O)O)cc1)C(=O)O (configuration not stated),0,0,0,0,0
COc1cccc(CC2(CO)CCN(CC3=CC[C@H]4C[C@@H]3C4(C)C)CC2)c1,0,-,0,0,0
O=C1NN(c2ccccc2)C(=O)/C1=C\c1coc2ccc(O)cc2c1=O,0,0[12.7 µM],0,79.4µM,0
O=c1c2cccnc2n(Cc2ccccc2F)c(=O)n1Cc1ccc(F)cc1,0,0,0,-,0
CC1CCN(C(=O)CSc2nnc(NC(=O)Nc3ccccc3)s2)CC1,0,13µM,0,-,0
SMILES,BAZ2B inh,G9a block,HP1b binding inh,Sfp inh,JMJD2A Tudor
Cc1nc2c(C)cccn2c1/C(O)=C1\C(=O)C(=O)N(CCN(C)C)C1c1ccco1 (configuration not stated),0,0,0,0,22.4µM
CC(C)CC(=O)NC(=S)Nc1ccc(N2CCOCC2)c(Cl)c1,0,11.2µM,0,0,0
COc1ccccc1CNC(=O)c1cc(C(C)=O)c[nH]1,0,0[2.33 µM],0,0,0
Nc1cc(C(F)(F)F)ccc1NCCc1ccccn1,?,0,?,0,?
CC(C)CNc1cc(N2CCCC2)ccc1[N+](=O)[O-],?,11µM,0,0,?
COc1ccc(CCNC(=O)COc2ccc(S(=O)(=O)N3CCOCC3)cc2C)cc1,0,0,0,0,0
Cc1ccc(-c2ccc(CCC(=O)O)n2-c2ccc(C(C)C)cc2)cc1,39.8µM,15.8µM,?,-,?
C=C(C)COc1ccc2c(CC)cc(=O)oc2c1,0,0,0,56µM,20µM
O=C(NNC(=S)Nc1ccccc1)c1cccc(Br)c1,0,50.1µM,0,0,0
Cc1[nH][nH]c(=O)c1C(c1ccc(-c2cccc(Cl)c2)o1)c1c(C)[nH][nH]c1=O,39.8µM,-,?,44.7µM,44.7µM
CN(Cc1cccs1)CC(O)COCc1ccco1 (configuration not stated),0,45µM,0,0,0
Cc1ccc(NC(=O)CCN2C(=O)c3ccccc3Sc3ncccc32)c(Cl)c1,0,0,0,-,0
COn1c(=S)[nH]c2ccccc2c1=O,0,?,0,0,89µM
C(=NN1CCCCCC1)c1ccc2c(c1)OCO2,-,-,?,-,50µM
N#Cc1c(N)n[nH]c1Cc1cccc2ccccc12,-,-,0,-,0
CCCS(=O)(=O)c1c(S(=O)(=O)CCC)c2c(N)cccn2c1C(=O)c1ccc(Br)cc1,0,11µM,0,0,?
O=C(O)[C@H](Cc1ccccc1)NC(=O)N1CCC(Cc2ccccc2)CC1,0,14.1µM,0,0,0
[O-]/C(=C(\C(=S)NCc1ccccc1)[n+]1ccccc1)c1ccc(Cl)cc1,0,22.4µM,?,0,?
Cc1ccc(C(=O)Oc2ccc(C(=O)COC(=O)C3CC(=O)N(Cc4ccco4)C3)cc2)cc1 (configuration not stated),50.1µM,?,0,?,?
Cc1ccc(S(=O)(=O)N/N=C/c2cccc3c2OCCO3)cc1,0,10µM,0,0,0
